Assay [1] can be described thus: Quantitative High-Throughput drug screen in 47 multiple myeloma cell lines against the NCATS MIPE library collection: KMS12PE_JCRB cell viability assay (AID 1918972). Further: nearly all actives have a fitted effect of over 30% in size. The gist of the method:
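CellTiter-Glo ATP luminescence gave viability after 48 h compound treatment at 37C of 500 multiple myeloma cells per well. Normalisation used DMSO-only wells as 100% and media-only wells as 0% viability; primary qHTS of approved and investigational drugs.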

Assay [2] can be described thus: Quantitative High-Throughput drug screen in 47 multiple myeloma cell lines against the NCATS MIPE library collection: KMS20_JCRB cell viability assay (AID 1918973). Further: nearly all actives have a fitted effect of over 45% in size. The gist of the method:
(§1)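 qHTS of the MIPE 4.0 collection: 500 myeloma cells/well, 48 h drug exposure at 37C in 5% CO2, then CellTiter-Glo for 5 min at room temperature before luminescence reading.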

Assay [3] is described as follows: Quantitative High-Throughput drug screen in 47 multiple myeloma cell lines against the NCATS MIPE library collection: KMS26_JCRB cell viability assay (AID 1918975). Further: nearly all actives have a fitted effect of over 45% in size. The method in brief:
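Steps: seed 500 cells per well; pin-transfer MIPE 4.0 library; incubate 48 h at 37C, 5% CO2, humidified; add CellTiter-Glo, 5 min room temperature; read luminescence.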

Assay [4] in a line: Quantitative High-Throughput drug screen in 47 multiple myeloma cell lines against the NCATS MIPE library collection: MMM1_PLB cell viability assay (AID 1918976). Further: nearly all actives have a fitted effect of over 35% in size. The gist of the method:
(§2)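 ATP-based CellTiter-Glo luminescence after 48 h drug exposure (37 °C, 5% CO2) of 500 myeloma cells per well. DMSO-only wells set 100% viability, media-only wells 0%; MIPE 4.0 library added by pin tool.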

The nature of assay [5]: Quantitative High-Throughput drug screen in 47 multiple myeloma cell lines against the NCATS MIPE library collection: MM1S_ATCC cell viability assay (AID 1918980). Further: nearly all actives have a fitted effect of over 45% in size. The method in brief: as §2
Assay [6] is described as follows: Quantitative High-Throughput drug screen in 47 multiple myeloma cell lines against the NCATS MIPE library collection: MM1R_ATCC cell viability assay (AID 1918981). Further: nearly all actives have a fitted effect of over 35% in size. The gist of the method:
as §2

The nature of assay [7]: Quantitative High-Throughput drug screen in 47 multiple myeloma cell lines against the NCATS MIPE library collection: NCIH929_DSMZ cell viability assay (AID 1918978). Further: nearly all actives have a fitted effect of over 35% in size. The method in brief: as §2
Assay [8] can be described thus: Quantitative High-Throughput drug screen in 47 multiple myeloma cell lines against the NCATS MIPE library collection: OCIMY1_PLB cell viability assay (AID 1918979). Further: nearly all actives have a fitted effect of over 35% in size. The gist of the method:
as §2

The nature of assay [9]: Quantitative High-Throughput drug screen in 47 multiple myeloma cell lines against the NCATS MIPE library collection: KMS21BM_JCRB cell viability assay (AID 1918974). The following applies: ATP luminescence, 48 h; viability: at 45.8 µM (top of the series). The method in brief:
as §1

Assay [10] in a line: Quantitative High-Throughput drug screen in 47 multiple myeloma cell lines against the NCATS MIPE library collection: MOLP8_DSMZ cell viability assay (AID 1918977). Further: nearly all actives have a fitted effect of over 45% in size. The gist of the method:
as §2

The structures appear in SMILES notation. Results filed as inconclusive are left out. The source made the active and inactive calls. The call rests on the fitted dose curve; in most records, active means well fitted curve in the direction sought with a large enough effect; inconclusive means small, poorly fitted or top-dose-only effect, or another doubt; inactive means no such curve, though single readings can be large; an effect the other way counts as inactive or inconclusive.
Potency means the concentration at half of the fitted maximal effect.

`NC(=O)c1noc([C@H](CCCC2CCCCC2)CC(=O)NO)n1`: the Potency in assay [1] is 5.26 µM (active); in assay [2], 18.7 µM (active); in assay [3], 11.8 µM (active); in [4], 16.6 µM (active); in [5] it was 16.6 µM (active).

For `C[C@@H]1C[C@H]2[C@@H]3CCC4=CC(=O)C=C[C@]4(C)[C@@]3(F)[C@@H](O)C[C@]2(C)[C@@]1(O)C(=O)CO`, the Potency result in assay [1], in [3] and in [6] was “inactive” each time. The Potency in assay [2] is 0.418 µM (active); in assay [5], 0.0264 µM (active).

In the case of `NC1(C(=O)N[C@@H](CCO)c2ccc(Cl)cc2)CCN(c2ncnc3[nH]ccc23)CC1`, the Potency was 0.418 µM (active) in assay [1]; 1.18 µM (active) in assay [2]; 0.209 µM (active) in assay [3]; 0.0105 µM (active) in assay [4]; 0.0833 µM (active) in assay [7]; 0.0833 µM (active) in [5]. Besides, in assay [6], the Potency was 0.148 µM (active).

As to `Cc1ccc2c(=O)c3cccc(CC(=O)O)c3oc2c1C`, the Potency entry in assay [1], in assay [4] and in assay [8] was “inactive” throughout. In addition, the Potency in [2] is 33.2 µM (active); in [5], 14.8 µM (active); in assay [6], 18.7 µM (active).

Consider `CC(C)N(CCCNC(=O)Nc1ccc(C(C)(C)C)cc1)C[C@H]1O[C@@H](n2cc(Br)c3c(N)ncnc32)[C@H](O)[C@H]1O`, for which the Potency entry in assay [1] was “inactive”. The Potency in [2] was 5.26 µM (active); in [4] it was 18.7 µM (active); in assay [7], 23.5 µM (active); in assay [5], 23.5 µM (active); in assay [6], 20.9 µM (active).

For `COc1ccc(-c2nc3ccc(C4=NNC(=O)CC4C)cc3[nH]2)cc1` (stereo not given), the Potency result in [1], in assay [9], in assay [3], in assay [10] and in [6] was “inactive” each time. Also, the Potency in assay [5] was 23.5 µM (active).

As to `CN1CCN(c2cccc(Nc3nc4c(-c5ccc(S(C)(=O)=O)cc5)cccn4n3)c2)CC1`, the Potency in assay [1] is 0.833 µM (active); in assay [9] it was 3.32 µM (active); in assay [4], 16.6 µM (active); in [10] it was 9.35 µM (active); in [7], 2.64 µM (active); in assay [6], 16.6 µM (active).

In the case of `Oc1cc(O)cc(C=Cc2ccc(O)c(O)c2)c1`, the Potency is 18.7 µM (active) in assay [1]; 2.96 µM (active) in assay [2]; 23.5 µM (active) in assay [4]; 6.62 µM (active) in assay [7]; 26.4 µM (active) in assay [5]; 20.9 µM (active) in [6].

Turning to `CC[C@H](C)n1cc(C)c2c(C(=O)NCc3c(C)cc(C)[nH]c3=O)cc(-c3ccc(N4CCNCC4)nc3)cc21`, the Potency entry in assay [1] was “inactive”. Moreover, the Potency in assay [2] is 18.7 µM (active); in assay [8] it was 26.4 µM (active); in [5], 0.935 µM (active).

Take `Clc1ccc(COC(Cn2ccnc2)c2ccc(Cl)cc2Cl)c(Cl)c1` (stereo not given): the Potency in assay [1] is 18.7 µM (active); in assay [9], 37.2 µM (active); in [3] it was 23.5 µM (active); in assay [4], 16.6 µM (active); in assay [10], 18.7 µM (active); in assay [7], 18.7 µM (active). The Potency in assay [6] is 23.5 µM (active).

In the case of `CC(C)(C)c1nc(-c2cccc(NS(=O)(=O)c3c(F)cccc3F)c2F)c(-c2ccnc(N)n2)s1`, the Potency was 1.87 µM (active) in assay [1]; 2.35 µM (active) in assay [9]; 7.43 µM (active) in assay [7]; 16.6 µM (active) in assay [5]; 18.7 µM (active) in [6]. Besides, in [3], the Potency entry is “inactive”.

For `O=C(O)C1=CO[C@@H](O[C@@H]2O[C@H](CO)[C@H](O)[C@H](O)[C@H]2O)[C@@H]2C(CO)=CC[C@H]12`, the Potency was 0.0743 µM (active) in assay [1] and 16.6 µM (active) in [5]. Besides, the Potency entry in assay [2], in assay [10] and in [6] was “inactive” each time.

As to `CCCCN(CCCC)CC(O)c1cc(Cl)cc2c1-c1ccc(Cl)cc1C2=Cc1ccc(Cl)cc1` (stereo not given), the Potency result in assay [1] was “inactive”. Also, the Potency in assay [2] is 11.8 µM (active); in assay [4], 23.5 µM (active); in assay [7], 26.4 µM (active); in assay [5] it was 23.5 µM (active).

Consider `COc1cc2nc(-c3cc(F)ccc3O)nc(N[C@@H]3CNC[C@@H]3C(C)(C)O)c2cc1OC`, for which the Potency was 8.33 µM (active) in assay [1]; 0.935 µM (active) in assay [9]; 18.7 µM (active) in [3]; 7.43 µM (active) in [7]; 18.7 µM (active) in [8]; 18.7 µM (active) in assay [5]. Further, the Potency in assay [6] is 9.35 µM (active).

For the molecule `CN1CC(=O)N2C(Cc3c([nH]c4ccccc34)[C@H]2c2ccc3c(c2)OCO3)C1=O` (stereo not given in full), the Potency entry in [1], in assay [2], in assay [10], in assay [7], in assay [8] and in assay [6] was “inactive” in each case.

Take `CC[C@H]1OC(=O)[C@H](C)[C@@H](O[C@H]2C[C@@](C)(OC)[C@@H](O)[C@H](C)O2)[C@H](C)[C@@H](O[C@@H]2O[C@H](C)C[C@H](N(C)C)[C@H]2O)[C@](C)(O)C[C@H](C)C(=NOCOCCOC)[C@H](C)[C@@H](O)[C@]1(C)O`: the Potency entry in [1], in assay [2], in assay [7], in assay [8] and in assay [6] was “inactive” throughout. The Potency in [5] was 20.9 µM (active).

Turning to `CN(C)CC[C@H](CSc1ccccc1)Nc1ccc(S(=O)(=O)NC(=O)c2ccc(N3CCN(Cc4ccccc4-c4ccc(Cl)cc4)CC3)cc2)cc1[N+](=O)[O-]`, the Potency in assay [1] is 0.0235 µM (active); in assay [9], 0.0833 µM (active); in assay [3] it was 1.66 µM (active); in assay [4], 0.526 µM (active); in assay [5], 1.66 µM (active); in assay [6], 0.833 µM (active).

Take `Cc1ccc(NC(=O)Nc2cc(C(F)(F)F)ccc2F)cc1Nc1ccc2c(c1)NC(=O)C2=Cc1ccc[nH]1`: the Potency was 2.35 µM (active) in assay [1], 5.9 µM (active) in assay [2], 33.2 µM (active) in [4] and 26.4 µM (active) in [6].

For `Cc1cccc(Nc2nc(N[C@@H]3CCCC[C@H]3N)ncc2C(N)=O)c1`, the Potency in [1] is 16.6 µM (active); in [2], 4.69 µM (active); in assay [4], 20.9 µM (active); in assay [7], 6.62 µM (active); in [8] it was 26.4 µM (active); in assay [6], 26.4 µM (active).

Consider `Nc1ncnc2c1ncn2[C@@H]1O[C@H](CO)[C@@H](O)[C@@H]1O`, for which the Potency in assay [1] is 1.66 µM (active); in assay [9], 0.209 µM (active); in [3], 16.6 µM (active); in assay [5], 0.743 µM (active); in assay [6] it was 20.9 µM (active). For the same molecule, in assay [8], the Potency result was “inactive”.

As to `CC(=O)OCC(=O)[C@@]12OC(C)(C)O[C@H]1C[C@H]1[C@@H]3C[C@H](F)C4=CC(=O)C=C[C@]4(C)[C@@]3(F)[C@@H](O)C[C@@]12C`, the Potency entry in assay [1], in [2], in assay [7] and in assay [6] was “inactive” in each case. Also, the Potency in assay [5] is 0.0372 µM (active).

As for `O=C(Nc1cccc2c(=O)cc(-c3nn[nH]n3)oc12)c1ccc(OCCCCc2ccccc2)cc1`, the Potency in [1] was 20.9 µM (active); in [2] it was 14.8 µM (active); in [5], 23.5 µM (active); in assay [6] it was 26.4 µM (active). The Potency result in assay [10] was “inactive”.

In the case of `CC[C@]1(O)C[C@H]2CN(CCC3=c4ccccc4=N[C]3[C@@](C(=O)OC)(c3cc4c(cc3OC)N(C)[C@H]3[C@@](O)(C(N)=O)[C@H](O)[C@]5(CC)C=CCN6CC[C@]43[C@@H]65)C2)C1`, the Potency in [1] was 0.132 µM (active); in assay [9], 0.0935 µM (active); in [3], 0.0662 µM (active); in [4], 0.132 µM (active); in assay [7], 0.166 µM (active); in assay [5] it was 0.235 µM (active). The Potency in assay [6] is 0.0662 µM (active).

As for `CNC(=O)c1cc(Oc2ccc(NC(=O)Nc3ccc(Cl)c(C(F)(F)F)c3)c(F)c2)ccn1`, the Potency in assay [1] is 4.69 µM (active); in assay [9], 2.96 µM (active); in assay [3], 23.5 µM (active); in [4], 8.33 µM (active); in assay [10], 13.2 µM (active); in assay [8] it was 23.5 µM (active). In addition, the Potency was 2.09 µM (active) in [5] and 20.9 µM (active) in [6].
